The entries come from a sample that favours hits as a whole.
TDP1 block = TDP1 (human) enzyme inhibition | AID 485290 | Potency, µM (doses to about 130 µM), for the others: top-dose activity change, negative = inhibition, usual class: inhibitors | Q9NUW8 | hit rate 0.28% among 350,000 | recombinant TDP1, AlphaScreen DNA substrate cleavage; note: nearly all actives have a fitted effect of over 40% in size
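Recombinant E. coli-expressed Tdp1 (1 nM) preincubated with compound 15 min at RT, then 5'-biotin/3'-phosphotyrosine-FITC DNA substrate (15 nM) added for 5 min. AlphaScreen beads (10 ug/ml) added, 10 min RT; tyrosine-FITC cleavage read as signal loss.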
RECQ1 inh = RECQ1 (human) helicase inhibition; RECQ1 DNA unwinding, red fluorescence kinetic read; Potency, µM (doses to about 57.3 µM), without a hit: top-dose activity, negative = inhibition, hits mostly inhibitors; hit rate 0.54% among 240,000; AID 2549;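 note: plate controls were vehicle for no effect and no enzyme for full effect; nearly all actives have a fitted effect of over 30% in size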
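50 nM RECQ1T1 preincubated 15 min with compound in Tris pH 8.0 buffer with MgCl2, DTT, Tween-20 and 2.5 ug/ml poly(dI-dC); started with 200 nM TAMRA/BHQ-2 forked duplex and 2 mM ATP. Unwinding read as fluorescence (525/598 nm), two reads 2 h apart.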
GCN5L2 inh = GCN5L2 (KAT2A) acetyltransferase inhibition; hit rate 0.21% among 390,000; Potency, µM (highest dose often 58.9 µM), inactives show at the highest dose activity change, negative = inhibition, actives largely listed as inhibitors; GCN5L2 HAT assay, ThioGlo1 CoA-SH fluorescence; Q92830
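Preincubate 20nM GCN5L2 with compound 15 min, RT → add 50uM ThioGlo1 + 75uM H3(1-25) + 70uM acetyl-CoA → read fluorescence 0 and 20 min. Primary qHTS; fluorescent artifacts likely.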
APEX1 inh = APE1 (human) endonuclease inhibition; hit rate 0.35% among 350,000; Potency, µM (top dose mostly 65.8 µM), inactives show top-dose activity change, negative = inhibition, most hits filed as inhibitors; recombinant APE1, TAMRA/BHQ-2 abasic DNA cleavage fluorescence; P27695;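 note: plate controls were vehicle for no effect and reference inhibitor for full effect; nearly all actives have a fitted effect of over 55% in size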
Target sequence (P27695 whole entry, looked up): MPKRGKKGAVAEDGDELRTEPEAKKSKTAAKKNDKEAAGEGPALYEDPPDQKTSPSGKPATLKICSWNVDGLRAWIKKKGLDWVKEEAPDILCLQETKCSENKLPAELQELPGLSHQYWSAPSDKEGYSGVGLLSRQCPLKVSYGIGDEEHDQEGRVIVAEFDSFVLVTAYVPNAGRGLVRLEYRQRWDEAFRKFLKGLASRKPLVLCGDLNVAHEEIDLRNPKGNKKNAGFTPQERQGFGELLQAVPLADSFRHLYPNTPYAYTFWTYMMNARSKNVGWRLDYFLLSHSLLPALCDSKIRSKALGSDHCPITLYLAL
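Activity was derived from the fluorescence gain between first and third kinetic reads (60 s intervals, ex 525/em 598 nm) after 50 nM THF-abasic TAMRA/BHQ-2 duplex was added to 0.75 nM APE1 preincubated 15 min with compound.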
KDM4E inh = blocks human JMJD2E demethylase activity; AID 2147; B2RXH2; JMJD2E catalytic domain, FDH-coupled NADH fluorescence (FDH is formaldehyde dehydrogenase); hit rate 1.6% among 230,000; Potency, µM (top dose mostly 57.1 µM), without a hit: top-dose activity change, negative = inhibition, hits mostly inhibitors; active = well fitted inhibition curve with a large enough effect, not every such curve was filed as active; inconclusive = small, poorly fitted or top-dose-only effect, or another doubt; inactive = no such curve, though single readings can be large or run the other way;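 note: 0% = wells with enzyme and -100% = buffer wells without enzyme; nearly all actives have a fitted effect of over 50% in size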
Target sequence (B2RXH2 1-337 limits assumed): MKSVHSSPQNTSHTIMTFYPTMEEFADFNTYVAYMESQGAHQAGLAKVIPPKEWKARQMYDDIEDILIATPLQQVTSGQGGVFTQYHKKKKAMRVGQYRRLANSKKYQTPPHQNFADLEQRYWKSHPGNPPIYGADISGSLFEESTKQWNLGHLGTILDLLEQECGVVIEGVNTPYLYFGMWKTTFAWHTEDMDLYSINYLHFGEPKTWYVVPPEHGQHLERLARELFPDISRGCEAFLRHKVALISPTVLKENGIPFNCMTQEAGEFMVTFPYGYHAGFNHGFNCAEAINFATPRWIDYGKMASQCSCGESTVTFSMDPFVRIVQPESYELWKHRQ
BLM helicase inh = inhibitors of human Bloom syndrome helicase BLM. P54132. recombinant BLM DNA unwinding, fluorescence dequenching. Potency, µM (series often up to 56.1 µM), for inactives: at the top dose activity change, negative = inhibition, usual class: inhibitors. hit rate 0.2% among 350,000;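 note: plate controls were vehicle for no effect and no enzyme for full effect; nearly all actives have a fitted effect of over 35% in size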
Starred values were filed as active, the others as inactive; i = inactive; u = inconclusive; x = no result given; [ ] = dose if it differs, or a comment. Unless noted, calls come from the whole dose curve; as a rule, active = well fitted curve in the direction sought with a large enough effect; inconclusive = small, poorly fitted or top-dose-only effect, or another doubt; inactive = no such curve, though single readings can be large; an effect the other way counts as inactive or inconclusive. Unless noted, % is set by controls: 0 for no effect and ±100 for the full control effect; potency is the fitted concentration of half-maximal effect.

SMILES | TDP1 block | RECQ1 inh | GCN5L2 inh | APEX1 inh | KDM4E inh | BLM helicase inh
O=C1CCc2cc(S(=O)(=O)Nc3cccc(C(F)(F)F)c3)ccc2N1 | 1.4% | x | x | x | x | x
Cc1c(N)nc([C@H](CC(N)=O)NC[C@H](N)C(N)=O)nc1C(=O)N[C@H](C(=O)N[C@H](C)[C@@H](O)[C@H](C)C(=O)N[C@H](C(=O)NCCc1nc(-c2nc(C(=O)NCCCCN=C(N)N)cs2)cs1)[C@@H](C)O)[C@@H](O[C@@H]1O[C@@H](CO)[C@@H](O)[C@H](O)[C@@H]1O[C@H]1O[C@H](CO)[C@@H](O)[C@H](OC(N)=O)[C@@H]1O)c1cnc[nH]1 | x | x | x | -1.9% | x | x
CC(=O)c1cc(C)oc1C | 7.0% | 0.6% | x | 1.3% | x | x
NS(=O)(=O)c1ccc(CCNS(=O)(=O)c2cccc(C(=O)O)c2)cc1 | 79.4µM* | -4.5% | 2.5% | 3.9% | -5.2% | -1.2%
Cc1c(/C=N\NC(=O)C2COc3ccc(C(C)(C)C)cc3O2)c2ccccc2n1C (stereo unspecified) | 4.6% | 28.2µM* | -12.4% | -0.5% | -6.8% | -11.8%
Oc1ccc(-c2nc3ccc4ccccc4c3c3c2CCC3)cc1O | 8.2% | -1.9% | -0.3% | -0.3% | 25.1µM* | -6.0%
Cc1ccc(C2C3=C(CCCC3=O)Nc3[nH]c(=S)[nH]c(=O)c32)cc1 (stereo unspecified) | 3.9% | -8.5% | 22.4µM* | -0.9% | u | -0.2%
COc1ccc(N2CSC3=C(C#N)C(c4cccc(OC)c4OC)CC(=O)N3C2)cc1 (stereo unspecified) | 6.5% | -1.5% | u | -1.7% | u | -14.5%
C=CCCCN(Cc1ccccc1)S(=O)(=O)c1ccccc1Br | 39.8µM* | i | -19.0% | -1.5% | 12.2% | -10.0%
CN1\C(=C/C=C/C=C/C=[N+](C)C)C(C)(C)c2ccccc21 | 10.3% | 25.1µM* | 11.4% | u | u | 28.2µM*
CC(C)c1onc(C(=O)Nc2sc3c(c2C#N)CCC3)c1[N+](=O)[O-] | -2.3% | 39.8µM* | -18.4% | u | -9.1% | -14.9%
CC(C)Cc1nc2ccc(N)cc2[nH]1 | 9.0% | 4.7% | -3.5% | -2.6% | 35.5µM* | -4.5%
CCN(CC)CCOCCOC(=O)C(CC)(CC)c1ccccc1 (tested in a mixture with another compound) | -2.1% | x | -5.3% | x | x | -13.0%
COC(=O)c1ccccc1-c1ccc(/C=N/NC(=O)c2cc3ccccc3o2)o1 | 11.3% | -20.8% | -12.4% | -5.6% | u | -5.8%
Cc1ccc(C(=O)OCc2nc3ccsc3c(=O)[nH]2)o1 | x | x | -0.7% | -2.4% | x | x
Cc1nc(-c2coc3c(O)c(O)ccc3c2=O)cs1 | 1.9% | i | x | u | 7.08µM* | 3.5%
OC[C@H]1O[C@@H](O[C@H]2[C@H](O)[C@@H](O)[C@H](O)O[C@@H]2CO)[C@H](O)[C@@H](O)[C@@H]1O | x | x | x | -1.5% | x | x
CCOC(=O)C(C)N1C(=O)S/C(=C\c2ccc(-c3ccccc3C(=O)O)o2)C1=O (stereo unspecified) | x | x | -7.3% | 5.97µM* | x | -0.3%
CCC(=O)Nc1ccc2nc(SCCOc3ccc(C)cc3OC)sc2c1 | 5.7% | x | -4.1% | x | x | -4.3%
Cc1cccc(NC(=O)CN2C(=O)N/C(=C/c3cc(C)n(C)c3C)C2=O)c1 | 5.1% | -2.4% | 3.1% | 7.7% | 31.6µM* | -5.9%
O=c1cc(-c2ccc(O)cc2)oc2cc(O[C@@H]3O[C@H](CO)[C@H](O)[C@H](O)[C@H]3O)cc(O)c12 | 2.1% | -9.7% | x | 1.5% | x | -0.3%
Cc1cc(N2C(=O)c3ccccc3C2=O)n[nH]1 | -0.3% | x | x | x | x | x
CC[C@H](C)[C@H](NC(=O)[C@H](Cc1ccc(O)cc1)NC(=O)CNC(=O)[C@@H]1CCCN1C(=O)[C@H](CC(=O)O)NC(=O)[C@@H](N)CS)C(=O)NCC(=O)N[C@@H](CO)C(=O)N[C@@H](CCCN=C(N)N)C(N)=O | 0.3% | -6.3% | 46.1% | 0.1% | x | 1.1%
COc1ccc2c(CNCCc3ccccc3)c(C(=O)O)n(Cc3cccc(F)c3)c2c1 | 4.7% | x | -14.5% | x | x | 3.6%
COc1cccc(C2NC(c3cccc(OC)c3O)C(C)C(=O)C2C)c1O (stereo unspecified) | -2.1% | 4.8% | -17.0% | 2.2% | 20µM* | -3.4%
SMILES | TDP1 block | RECQ1 inh | GCN5L2 inh | APEX1 inh | KDM4E inh | BLM helicase inh
Cc1cc(/C=C2/NC(=O)N(c3ccccc3)C2=O)c(C)n1-c1cccnc1 | 10.5% | -7.3% | -7.9% | 12.7% | 20µM* | -4.0%
Cc1ccc(C)n1-c1ccc(N(C)C)cc1 | 10.5% | -23.2% | -2.9% | 12.4% | 15.8µM* | 4.0%
O=C(c1ccc2c(c1)OCCO2)N1CCN(c2nc(-c3cccs3)nc3ccccc23)CC1 | 0.9% | x | x | x | x | x
O=[N+]([O-])c1cc(Cc2ccccc2)cc(C=Nc2ccc(N3CCOCC3)cc2)c1O | 10.7% | -6.5% | -12.8% | -5.6% | 15.8µM* | -6.5%
O=c1cc(-c2cc3ccccc3o2)c2cc(O)ccc2o1 | 50.1µM* | x | -4.2% | -4.9% | x | -10.4%
Cc1ccc(Nc2nc(N)c([N+](=O)[O-])c(NCCO)n2)cc1C | 3.9% | 0.1% | -5.7% | -0.9% | 4.9% | -0.2%
CC1=C(C(=O)O)N2C(=O)C(NC(=O)C(N)C3=CCC=CC3)C2SC1 (stereo unspecified) | -4.0%[56.1 µM] | 11.5% | x | -1.5% | u | -1.4%
O=C1CN(S(=O)(=O)c2c(F)cccc2F)CCN1S(=O)(=O)c1ccc2c(c1)OCCO2 | -2.3% | x | x | x | x | x
CN[C@H](CC(C)C)C(=O)N[C@H]1C(=O)N[C@@H](CC(N)=O)C(=O)N[C@H]2C(=O)N[C@H]3C(=O)N[C@H](C(=O)N[C@@H](C(=O)O)c4cc(O)cc(O)c4-c4cc3ccc4O)[C@H](O)c3ccc(c(Cl)c3)Oc3cc2cc(c3O[C@@H]2O[C@H](CO)[C@@H](O)[C@H](O)[C@H]2O[C@H]2C[C@](C)(N)C(O)[C@H](C)O2)Oc2ccc(cc2Cl)[C@H]1O (stereo partly specified) | x | x | x | 19.0%[21 µM] | x | x
COc1ccc(Nc2c3ccccc3nc3ccccc23)cc1 | 7.6% | x | -16.0% | -35.0% | x | -6.8%
CC1(C)CCC(C)(C)c2cc(C(=O)Nc3ccc(C(=O)O)cc3)ccc21 | 7.3% | 2.5% | u | -0.4% | 2.8% | 3.1%
CCc1nnc(NC(=O)C2CC(=O)N(C3CCCCC3)C2)s1 (stereo unspecified) | 22.4µM* | x | -1.0% | -2.6% | x | 1.7%
NC(=O)CSc1ccc2nnc(-c3ccncc3)n2n1 | 3.2% | x | x | x | x | x
CCCCN(CC)S(=O)(=O)c1ccc(C(=O)Nc2nnc(-c3cccs3)o2)cc1 | 9.5% | -3.3% | -6.7%[0.501 µM] | 0.4% | 25.1µM* | -4.5%
Cc1cccc(SCc2noc(C(=O)NCC3CCCO3)c2C(=O)O)c1 (stereo unspecified) | 3.1% | -9.9% | -4.5% | -0.6% | -5.8% | -0.3%
COC(=O)N/N=C/c1cc(Br)ccc1O | 0.0% | i | -0.9% | -0.4% | u | -7.3%

Screening results: PubChem BioAssay, National Center for Advancing Translational Sciences (NCATS)
